PubChem BioAssay (EPA / NIEHS)
The source made the active and inactive calls. Rule for the calls: active = hit-call score of the fitted dose curve at least 0.9, where 1 is the maximum; inactive = score below 0.9.

experiment: ATG_Sox_CIS: Attagene CIS-FACTORIAL HepG2 Assay for human SRY-box transcription factor (SOX) (AID 2282960); details: HepG2 Attagene cis-factorial SOX reporter, mRNA; actives raise or lower the signal
Method: ATG_CIS is a cell-based, multiplexed-readout assay that uses HepG2, a human liver cell line, with measurements taken at 24 hours after chemical dosing in a 24-well plate.ATG_Sox_CIS is one of 52 assay component(s) measured or calculated from the ATG_CIS assay. It is designed to make measurements of mRNA induction, a form of inducible reporter, as detected with fluorescence intensity signals by Reverse transcription polymerase chain reaction (RT-PCR) and Capillary electrophoresis technology.Data from the assay component ATG_Sox_CIS was analyzed into 1 assay endpoint. This assay endpoint, ATG_Sox_CIS, was analyzed with bidirectional fitting relative to DMSO as the negative control and baseline of activity. Using a type of inducible reporter, measures of mRNA for gain or loss-of-signal activity can be used to understand the reporter gene at the transcription factor-level as they relate to the gene SOX1. Furthermore, this assay endpoint can be referred to as a primary readout, because this assay has produced multiple assay endpoints where this one serves a reporter gene function. To generalize the intended target to other relatable targets, this assay endpoint is annotated to the dna binding intended target family, where the subfamily is HMG box protein.
Human liver HepG2 cells are transiently transfected with multiple reporter transcription units (MRTUs) in 6-well plates using FuGene 6 reagent (Roche; 3 ml FuGene/1 mg DNA). The MRTU constructs are regulated by a cis-regulating element (promoter). […] A major difference between the CIS and TRANS system is that in CIS activities of endogenous TFs are measured, whereas the TRANS assay evaluates changes in activities of exogenous, chimeric NR-Gal4 proteins. […] At the end of 24 hour incubation, total RNA was isolated using TriZol reagent (Invitrogen). The isolated RNA is then reverse-transcribed using oligo(dT) primer and Mo-MLV reverse transcriptase (Invitrogen) with DNAse I (Ambion) treatment for 30 min. The one-tenth of the produced cDNA was amplified by PCR using Taq DNA polymerase (Invitrogen) and two reporter sequence-specific primers. The PCR products were fluorescently labeled by primer extension with 6-arboxyfluorescein (6-FAM) 5'-labeled reporter sequence-specific primer (2 min at 95 C, 20 s at 68 C and 10 min at 72 C) and these products were digested with 5U of HpaI (New England Biolabs) for 2h at 37 C. The fragments were purified using Qiaquick PCR columns (Qiagen), analyzed on an ABI 3130xL genetic analyzer (Applied Biosystems) with peak positions identified by using a set of X-rhodamine (ROX)-labeled MapMarker1000 molecular weight standards (BioVentures). The raw capillary electrophoresis data was processed using Attagraph software (Attagene).

| SMILES | AC50 | outcome |
| --- | --- | --- |
| C#CCC1=C(C)C(OC(=O)C2C(C=C(C)C)C2(C)C)CC1=O (stereo not given) | 82 µM (active) | – |
| CCC(=NOC/C=C/Cl)C1=C(O)CC(C2CCOCC2)CC1=O (stereo not given) | – | inactive |
| CSC1=N[C@@](C)(c2ccccc2)C(=O)N1Nc1ccccc1 | – | inactive |
| C#CC(C)(C)NC(=O)c1cc(Cl)cc(Cl)c1 | – | inactive |
| CCC(=O)Nc1ccc(Cl)c(Cl)c1 | – | inactive |
| CCCCOC(=O)[C@@H](C)Oc1ccc(Oc2ccc(C#N)cc2F)cc1 | – | inactive |
| CON=C(C(=O)OC)c1ccccc1CON=C(C)c1cccc(C(F)(F)F)c1 | – | inactive |
| CCOP(=S)(OCC)Oc1ccc2c(C)c(Cl)c(=O)oc2c1 | – | inactive |
| COP(=O)(OC)OC(Br)C(Cl)(Cl)Br (stereo not given) | – | inactive |
| CC1=NNC(=O)N(/N=C/c2cccnc2)C1 | – | inactive |
| CNC(=O)ON=C(SC)C(=O)N(C)C | – | inactive |
| CCCSP(=O)(OCC)SCCC | – | inactive |
| CC(COc1ccc(Oc2ccccc2)cc1)Oc1ccccn1 (stereo not given) | – | inactive |
| O=[N+]([O-])c1cc(C(F)(F)F)c(Cl)c([N+](=O)[O-])c1Nc1ncc(C(F)(F)F)cc1Cl | – | inactive |
| Nc1nc(N)nc(NC2CC2)n1 | – | inactive |
| CC(C)N(C(=O)SCC(Cl)=C(Cl)Cl)C(C)C | – | inactive |
| COc1cc(OC)nc(Sc2cccc(Cl)c2C(=O)O)n1 | – | inactive |
| N#CSCSC#N | – | inactive |
| CCOC(=O)COc1cc(-c2nn(C)c(OC(F)F)c2Cl)c(F)cc1Cl | – | inactive |
| C=C(C)[C@H]1Cc2c(ccc3c2O[C@@H]2COc4cc(OC)c(OC)cc4[C@@H]2C3=O)O1 | – | inactive |

| SMILES | AC50 | outcome |
| --- | --- | --- |
| CN(C)C(=O)Nc1cccc(C(F)(F)F)c1 | – | inactive |
| CCOP(=S)(OCC)Oc1cc(C)nc(C(C)C)n1 | – | inactive |
| CNC(=O)Oc1cccc2c1OC(C)(C)O2 | – | inactive |
| CCOP(=S)(OCC)SCCSCC | – | inactive |
| CCOP(=O)(NC(C)C)Oc1ccc(SC)c(C)c1 (stereo not given) | – | inactive |
| CCOP(=O)(SC(C)CC)N1CCSC1=O (stereo not given) | – | inactive |
| CCOP(=S)(OCC)OC(Cl)C(Cl)(Cl)Cl (stereo not given) | – | inactive |
| CN1COCN(Cc2cnc(Cl)s2)C1=N[N+](=O)[O-] | – | inactive |
| CCCCSP(=O)(SCCCC)SCCCC | 76.7 µM (active) | – |
| O=c1ccc(=O)[nH][nH]1 | – | inactive |
| CSc1nc(NC(C)C)nc(NC(C)C)n1 | – | inactive |
| CC[C@H](C)[C@H]1O[C@]2(C=C[C@@H]1C)C[C@@H]1C[C@@H](C/C=C(\C)[C@@H](O[C@H]3C[C@H](OC)[C@@H](O[C@H]4C[C@H](OC)[C@@H](NC)[C@H](C)O4)[C@H](C)O3)[C@@H](C)/C=C/C=C3\CO[C@@H]4[C@H](O)C(C)=C[C@@H](C(=O)O1)[C@]34O)O2 | – | inactive |
| CCOC(=O)CC(SP(=O)(OC)OC)C(=O)OCC (stereo not given) | – | inactive |
| CCCCOC(=O)c1ccccc1C(=O)O | – | inactive |
| CNc1cnn(-c2cccc(C(F)(F)F)c2)c(=O)c1Cl | – | inactive |
| Cc1nn(-c2cc(NS(C)(=O)=O)c(Cl)cc2Cl)c(=O)n1C(F)F | – | inactive |
| COP(=O)(OC)C(O)C(Cl)(Cl)Cl (stereo not given) | – | inactive |
| CC(Oc1cccc(Cl)c1)C(=O)O (stereo not given) | – | inactive |
| CC(C1CC1)C(O)(Cn1cncn1)c1ccc(Cl)cc1 (stereo not given) | – | inactive |
| C[Si](Cn1cncn1)(c1ccc(F)cc1)c1ccc(F)cc1 | – | inactive |
